Measured values as given in PubChem BioAssay.
The source made the active and inactive calls.

Legend:
[1] = small molecules captured by biotinylated probe aFSTL3 – biochemical, small-molecule microarray, fluorescence 635/667, stem cell growth factor project, primary screen (AID 1064); details: higher = more signal;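 further: measures binding of the biotinylated anti-FSTL3 antibody to printed compounds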
[2] = binders from COS7 lysate, DM2A8 probe, primary screen, torsin A project, cell lysate, small-molecule microarray, fluorescence 635/667 (AID 1065); details: higher = more signal, COS7 lysate expressing mutant human TOR1A
[3] = small molecules captured by biotinylated probe aFGF2 – biochemical, small-molecule microarray, fluorescence 635/667, stem cell growth factor project, primary screen (AID 1067); details: higher = more signal;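 further: measures binding of biotinylated aFGF2 protein to printed compounds on slides; z-score merges feature fluorescence and signal-to-noise across triplicate slides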
[4] = small molecules captured by biotinylated probe aFGF10 – biochemical, small-molecule microarray, fluorescence 635/667, stem cell growth factor project, primary screen (AID 1071); details: higher = more signal;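 further: score merges 667 nm spot intensity and signal to noise from triplicate slides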
[5] = target: Neurogenic locus notch homolog protein 2 (Homo sapiens) (UniProt Q04721); assay: small molecules binding Notch2 protein – biochemical, small-molecule microarray, 635 nm fluorescence, stem cell growth factors, primary screen (AID 1073); details: higher = more signal
[6] = target: Pro-neuregulin-1, membrane-bound isoform (Homo sapiens) (UniProt Q02297); assay: small molecules binding neuregulin-1 protein – biochemical, small-molecule microarray, fluorescence 635/667, psychiatric disease protein project, primary screen (AID 1075); details: NRG1 binding, 635 nm fluorescence, higher = more signal;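 further: score combines 667 nm spot fluorescence with signal to noise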
[7] = system: Neuregulin-1 EGF-like domain; assay: small molecules binding NRG1 EGF domain – biochemical, small-molecule microarray, 635 nm fluorescence, primary screen (AID 1081); details: higher = more signal;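 further: binding of the protein to compounds printed on small-molecule microarray slides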
[8] = FRG1 expression reporter modulators in myotubes – cell-based, C2C12 myotubes, firefly/Renilla luciferase, luminescence, FRG1 inhibition for FSHD, primary screen (AID 1084); details: FRG1 promoter luciferase, higher = more signal, called active from +8 up or from −8 down
[9] = small molecules captured by biotinylated probe aFST – biochemical, small-molecule microarray, fluorescence 635/667, stem cell growth factor project, primary screen (AID 1086); details: higher = more signal;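 further: score merges 667 nm fluorescence with signal-to-noise of each printed compound spot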
[10] = binders of probe aHhip on microarray, primary screen, stem cell growth factor project, biochemical, small-molecule microarray, fluorescence 635/667 (AID 1087); details: higher = more signal;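 further: score merges spot fluorescence at 667nm with spot signal to noise ratio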
[11] = system: PRMT1 (protein arginine N-methyltransferase 1); assay: small molecules binding arginine methyltransferase PRMT1 – biochemical, small-molecule microarray, 635 nm fluorescence, primary screen (AID 1088); details: higher = more signal;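 further: binding of Prmt1 protein to compounds spotted on small-molecule microarray slides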
[12] = growth effects on S. cerevisiae YJM789 – YJM789 clinical isolate, OD600, 24 h, basal, primary screen (AID 1089); details: higher = more signal, called active from +8 up or from −8 down;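 further: growth of clinical yeast isolate S. cerevisiae YJM 789 seeded 1000 cells per well; test concentration not given here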
[13] = S. pombe growth modifiers, basal conditions – strain 972, OD600, 24 h, no modulator, primary screen (AID 1090);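 further: basal condition with compound alone and no growth modifier present; test concentration not given here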; details: S. pombe 972 growth, higher = more signal, called active from +8 up or from −8 down
[14] = budding yeast growth modifiers under rapamycin – strain BY4716, OD600, 96 h, primary screen (AID 1091); further: test concentration not given here; details: S. cerevisiae BY4716 + rapamycin, higher = more signal, called active from +8 up or from −8 down
[15] = target: Torsin-1A-interacting protein 2 (Homo sapiens) (UniProt Q8NFQ8); assay: small molecules binding lysate-expressed LULL1 – cell lysate, human LULL1 lysate, 635/667 nm fluorescence, primary screen (AID 1092); details: small-molecule microarray, hLULL1 lysate binding, 635 nm fluorescence; higher = more signal;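 further: probe is lysate of COS7 cells overexpressing human LULL1; score merges per-feature 667 nm fluorescence with signal-to-noise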
[16] = optical density change of DRC41 E. coli – strain DRC41, OD650, 24 h, E. coli filamentation project, primary screen (AID 1093);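 further: MC1000 strain lacking acrAB efflux and sulA so SOS filamentation is blocked; test concentration not given here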; details: E. coli DRC41 growth, higher = more signal, called active from +8 up or from −8 down
[17] = probe aLefty2 binding to arrayed compounds – biochemical, biotinylated probe, 635/667 nm fluorescence, primary screen (AID 1094); details: small-molecule microarray, higher = more signal;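 further: score merges spot fluorescence near 667 nm with spot signal-to-noise ratio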
[18] = system: Noggin (protein binding on small-molecule microarray); assay: small molecules binding Noggin protein – biochemical, 635/667 nm fluorescence, primary screen (AID 1095); details: 635 nm fluorescence, higher = more signal;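 further: score merges 667 nm feature fluorescence with signal to noise over triplicate slides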
[19] = target: Neurogenic locus notch homolog protein 3 (Homo sapiens) (UniProt Q9UM47); assay: small molecules binding NOTCH3 protein – biochemical, 635/667 nm fluorescence, primary screen (AID 1096); details: small-molecule microarray, 635 nm fluorescence, higher = more signal
[20] = probe aEGFR binding to arrayed compounds – biochemical, biotinylated probe, 635/667 nm fluorescence, primary screen (AID 1097); details: small-molecule microarray, higher = more signal;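 further: probe is a biotinylated anti-EGFR antibody binding compounds printed on slides; score combines fluorescence near 667 nm and signal to noise of each spot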

Chain of Neurogenic locus notch homolog protein 2 (Homo sapiens) (Q04721 whole entry, looked up, canonical isoform): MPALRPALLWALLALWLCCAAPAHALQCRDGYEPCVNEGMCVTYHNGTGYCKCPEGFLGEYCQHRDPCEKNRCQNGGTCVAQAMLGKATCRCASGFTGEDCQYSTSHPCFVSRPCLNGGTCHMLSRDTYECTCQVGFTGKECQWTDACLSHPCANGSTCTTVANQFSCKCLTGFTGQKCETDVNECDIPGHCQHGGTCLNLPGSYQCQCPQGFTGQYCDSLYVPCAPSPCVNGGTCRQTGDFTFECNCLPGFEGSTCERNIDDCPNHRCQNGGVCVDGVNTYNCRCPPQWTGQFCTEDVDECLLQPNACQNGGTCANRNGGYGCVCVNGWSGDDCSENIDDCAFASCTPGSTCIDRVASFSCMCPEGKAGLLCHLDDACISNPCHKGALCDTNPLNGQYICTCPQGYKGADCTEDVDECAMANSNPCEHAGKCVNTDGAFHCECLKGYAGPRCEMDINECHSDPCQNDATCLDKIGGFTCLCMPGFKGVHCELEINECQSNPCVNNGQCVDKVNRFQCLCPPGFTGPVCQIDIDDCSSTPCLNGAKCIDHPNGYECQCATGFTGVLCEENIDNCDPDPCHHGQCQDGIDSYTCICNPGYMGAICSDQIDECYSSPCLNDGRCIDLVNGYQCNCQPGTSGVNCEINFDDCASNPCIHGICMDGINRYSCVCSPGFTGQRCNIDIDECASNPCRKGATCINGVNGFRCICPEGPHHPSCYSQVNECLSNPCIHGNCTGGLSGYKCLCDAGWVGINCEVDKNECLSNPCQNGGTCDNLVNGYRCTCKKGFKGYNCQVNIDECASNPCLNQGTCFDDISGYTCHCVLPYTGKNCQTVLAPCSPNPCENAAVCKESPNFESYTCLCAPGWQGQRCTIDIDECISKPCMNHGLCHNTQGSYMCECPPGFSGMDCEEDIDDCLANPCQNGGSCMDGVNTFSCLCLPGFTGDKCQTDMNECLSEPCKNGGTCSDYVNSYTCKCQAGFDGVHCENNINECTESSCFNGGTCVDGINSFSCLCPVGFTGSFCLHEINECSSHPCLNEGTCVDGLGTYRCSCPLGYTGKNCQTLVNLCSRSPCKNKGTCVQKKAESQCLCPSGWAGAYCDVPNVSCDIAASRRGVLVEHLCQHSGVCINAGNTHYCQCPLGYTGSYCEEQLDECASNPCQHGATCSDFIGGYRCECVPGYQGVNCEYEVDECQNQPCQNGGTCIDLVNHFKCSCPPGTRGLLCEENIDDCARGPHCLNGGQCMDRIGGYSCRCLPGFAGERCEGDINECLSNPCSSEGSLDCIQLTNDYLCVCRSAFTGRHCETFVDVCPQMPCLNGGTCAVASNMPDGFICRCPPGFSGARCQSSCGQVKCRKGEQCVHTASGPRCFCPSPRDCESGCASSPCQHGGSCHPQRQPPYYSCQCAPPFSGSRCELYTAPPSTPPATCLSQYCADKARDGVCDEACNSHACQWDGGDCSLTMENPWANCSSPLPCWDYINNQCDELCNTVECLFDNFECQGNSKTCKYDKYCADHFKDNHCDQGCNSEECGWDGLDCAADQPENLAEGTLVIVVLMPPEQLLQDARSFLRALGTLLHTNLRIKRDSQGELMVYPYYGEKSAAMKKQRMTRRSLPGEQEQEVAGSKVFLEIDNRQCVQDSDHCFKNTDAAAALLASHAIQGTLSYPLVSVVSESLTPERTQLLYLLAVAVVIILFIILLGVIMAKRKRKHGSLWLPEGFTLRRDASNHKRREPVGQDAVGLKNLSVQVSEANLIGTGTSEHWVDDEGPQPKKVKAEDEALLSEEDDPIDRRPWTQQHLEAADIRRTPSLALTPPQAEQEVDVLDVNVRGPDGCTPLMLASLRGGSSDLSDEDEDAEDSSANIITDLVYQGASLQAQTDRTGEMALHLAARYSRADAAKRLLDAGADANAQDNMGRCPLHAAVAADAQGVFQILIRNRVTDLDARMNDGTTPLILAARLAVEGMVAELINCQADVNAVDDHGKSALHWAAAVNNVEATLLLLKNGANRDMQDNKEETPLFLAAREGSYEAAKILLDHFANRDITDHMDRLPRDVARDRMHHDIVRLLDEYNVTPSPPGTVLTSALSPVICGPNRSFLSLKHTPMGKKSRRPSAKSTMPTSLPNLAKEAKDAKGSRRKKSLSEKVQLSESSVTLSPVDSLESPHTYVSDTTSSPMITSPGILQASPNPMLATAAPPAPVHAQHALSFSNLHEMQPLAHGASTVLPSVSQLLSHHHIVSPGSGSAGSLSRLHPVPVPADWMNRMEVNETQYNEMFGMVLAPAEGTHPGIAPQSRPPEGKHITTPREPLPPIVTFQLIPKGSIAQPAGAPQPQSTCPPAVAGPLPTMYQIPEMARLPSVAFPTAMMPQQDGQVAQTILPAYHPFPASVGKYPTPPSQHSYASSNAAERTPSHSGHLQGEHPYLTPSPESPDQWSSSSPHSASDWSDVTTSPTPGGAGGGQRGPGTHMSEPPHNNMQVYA
Chain of Neurogenic locus notch homolog protein 3 (Homo sapiens) (Q9UM47 whole entry, looked up): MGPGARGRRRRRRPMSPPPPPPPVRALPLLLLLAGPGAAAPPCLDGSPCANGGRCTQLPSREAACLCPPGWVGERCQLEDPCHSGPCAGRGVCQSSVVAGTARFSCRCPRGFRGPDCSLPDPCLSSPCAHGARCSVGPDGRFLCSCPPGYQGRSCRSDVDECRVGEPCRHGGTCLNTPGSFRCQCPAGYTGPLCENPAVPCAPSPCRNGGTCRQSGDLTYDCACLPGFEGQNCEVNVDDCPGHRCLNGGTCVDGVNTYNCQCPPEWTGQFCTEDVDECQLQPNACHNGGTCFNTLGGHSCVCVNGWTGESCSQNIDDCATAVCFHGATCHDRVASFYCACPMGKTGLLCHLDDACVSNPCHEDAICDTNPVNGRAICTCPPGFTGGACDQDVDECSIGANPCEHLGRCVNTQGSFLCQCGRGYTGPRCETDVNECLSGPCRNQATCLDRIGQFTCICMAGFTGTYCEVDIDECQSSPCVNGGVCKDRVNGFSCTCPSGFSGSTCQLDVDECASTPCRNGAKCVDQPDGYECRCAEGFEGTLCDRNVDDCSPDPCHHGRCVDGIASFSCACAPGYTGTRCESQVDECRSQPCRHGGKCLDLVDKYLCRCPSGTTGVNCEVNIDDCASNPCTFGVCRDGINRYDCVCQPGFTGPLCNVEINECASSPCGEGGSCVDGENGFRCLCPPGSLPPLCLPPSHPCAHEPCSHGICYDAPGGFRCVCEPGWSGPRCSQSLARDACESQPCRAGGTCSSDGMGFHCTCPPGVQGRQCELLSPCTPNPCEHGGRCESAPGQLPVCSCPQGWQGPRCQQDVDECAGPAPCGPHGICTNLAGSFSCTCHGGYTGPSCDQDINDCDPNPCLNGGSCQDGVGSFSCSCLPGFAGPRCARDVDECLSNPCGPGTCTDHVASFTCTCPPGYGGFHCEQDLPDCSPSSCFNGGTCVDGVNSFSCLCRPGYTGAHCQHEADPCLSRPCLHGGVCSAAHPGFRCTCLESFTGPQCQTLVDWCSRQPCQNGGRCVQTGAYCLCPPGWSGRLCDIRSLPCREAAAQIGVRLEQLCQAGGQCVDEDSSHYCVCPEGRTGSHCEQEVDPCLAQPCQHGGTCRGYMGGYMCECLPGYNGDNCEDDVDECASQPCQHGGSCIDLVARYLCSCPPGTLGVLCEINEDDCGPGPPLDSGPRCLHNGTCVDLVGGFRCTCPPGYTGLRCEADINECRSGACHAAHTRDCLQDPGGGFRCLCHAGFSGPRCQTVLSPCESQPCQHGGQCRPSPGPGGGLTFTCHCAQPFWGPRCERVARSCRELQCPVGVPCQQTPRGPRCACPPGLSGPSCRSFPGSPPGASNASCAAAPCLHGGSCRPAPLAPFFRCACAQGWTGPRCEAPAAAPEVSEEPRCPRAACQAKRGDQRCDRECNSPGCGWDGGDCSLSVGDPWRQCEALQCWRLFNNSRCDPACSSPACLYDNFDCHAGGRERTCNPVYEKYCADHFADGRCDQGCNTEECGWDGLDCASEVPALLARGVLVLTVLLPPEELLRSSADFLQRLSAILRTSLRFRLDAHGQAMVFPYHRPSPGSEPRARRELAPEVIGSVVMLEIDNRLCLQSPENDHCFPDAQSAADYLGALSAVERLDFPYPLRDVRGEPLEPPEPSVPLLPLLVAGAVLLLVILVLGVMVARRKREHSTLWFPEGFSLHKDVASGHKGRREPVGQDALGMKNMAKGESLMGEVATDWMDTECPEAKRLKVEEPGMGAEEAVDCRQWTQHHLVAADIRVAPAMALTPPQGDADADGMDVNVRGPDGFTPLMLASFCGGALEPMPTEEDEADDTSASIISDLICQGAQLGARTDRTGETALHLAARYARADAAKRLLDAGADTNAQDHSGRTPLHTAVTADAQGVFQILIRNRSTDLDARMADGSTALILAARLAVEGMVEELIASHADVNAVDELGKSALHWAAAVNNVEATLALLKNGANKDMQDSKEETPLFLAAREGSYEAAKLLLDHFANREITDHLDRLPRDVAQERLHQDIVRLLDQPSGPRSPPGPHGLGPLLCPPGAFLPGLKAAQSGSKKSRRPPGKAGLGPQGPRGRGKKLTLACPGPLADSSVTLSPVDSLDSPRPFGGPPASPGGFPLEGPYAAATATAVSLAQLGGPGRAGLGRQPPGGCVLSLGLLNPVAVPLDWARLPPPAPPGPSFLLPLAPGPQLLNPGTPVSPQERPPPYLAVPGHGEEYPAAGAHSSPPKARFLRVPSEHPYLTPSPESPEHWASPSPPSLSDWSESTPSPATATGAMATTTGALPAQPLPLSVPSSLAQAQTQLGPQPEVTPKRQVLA

| SMILES | composite z-score [1] | composite z-score [2] | composite z-score [3] | composite z-score [4] | composite z-score [5] | composite z-score [6] | composite z-score [7] | z-score [8] | composite z-score [9] | composite z-score [10] | composite z-score [11] | z-score [12] | z-score [13] | z-score [14] | composite z-score [15] | z-score [16] | composite z-score [17] | composite z-score [18] | composite z-score [19] | composite z-score [20] |
| --- | --- | --- | --- | --- | --- | --- | --- | --- | --- | --- | --- | --- | --- | --- | --- | --- | --- | --- | --- | --- |
| C=C(COC)/C(=C/C[C@@H](OC(=O)c1ccncc1)c1ccccc1OCCO)c1cnc2ccccc2c1 | -0.421 | 0.749 | -0.085 | 0.922 | 1.58 | 0.495 | 1.17 | -0.828 (inactive) | 0.525 | -0.159 | 1.54 | -0.564 (inactive) | -1.61 (inactive) | 0.698 (inactive) | 2.03 | 1.1 (inactive) | -0.0304 | 1.95 | 1.02 | 0.0533 |
| Cc1ccc(S[C@]2(C(=O)NCC(C)C)CC(=O)N(C(C)C)[C@@H]2c2ccc(CO)cc2I)cc1 | 1.12 | 1.39 | 0.0519 | -0.41 | -0.365 | 1.18 | -0.569 | -0.999 (inactive) | 0.161 | 0.0327 | 1.53 | -1.68 (inactive) | -2.56 (inactive) | -0.0302 (inactive) | 0.979 | 0.97 (inactive) | 0.0968 | -1.6 | -0.0735 | -0.127 |
| CC(=O)NCCCC[C@@H]1NC(=O)[C@H]2C[C@@H](C(=O)O)[C@@H](c3cccc(OCCO)c3)N2C1=O | -0.318 | 1.1 | 0.0761 | 0.841 | 1.15 | 1.14 | 1.18 | 0.618 (inactive) | 0.491 | -0.0862 | 1.54 | 0.341 (inactive) | -0.198 (inactive) | -0.453 (inactive) | 2.49 | -0.147 (inactive) | 0.122 | 1.58 | 1.11 | 0.189 |
| CC(C)c1ccc(NN2C(C(O)C3CCCCC3)C=CC3C(=O)N(c4ccccc4)C(=O)C32)cc1 (stereo not given) | 0.249 | 0.333 | 0.224 | 0.509 | 1.6 | 1.22 | 1 | -1.09 (inactive) | 1.62 | 0.142 | 1.02 | 0.487 (inactive) | 0.361 (inactive) | -0.287 (inactive) | 3.07 | -1.23 (inactive) | 0.0779 | -0.0338 | 1.03 | 0.168 |
| CCOC(=O)C[C@H]1[C@H](OC(=O)c2ccc(-c3ccccc3)cc2)[C@@H](NC(=O)C2CCCCC2)c2cc(OCCCO)ccc2N1C(=O)Cc1ccc(OC)cc1 | -0.114 | 0.279 | -0.0369 | 0.0887 | 0.215 | 0.157 | -0.481 | -0.054 (inactive) | 0.241 | 0.0722 | 0.405 | -0.253 (inactive) | -0.0766 (inactive) | 0.214 (inactive) | 0.852 | -0.884 (inactive) | -0.141 | -0.141 | 0.375 | -0.114 |
| COc1ccc(NN2C(C(O)c3ccc(F)cc3)C=CC3C(=O)N(C4CCCCC4)C(=O)C32)cc1 (stereo not given) | 0.443 | 0.0876 | 0.133 | 0.686 | 1.59 | 1.52 | 1.22 | 1.78 (inactive) | 0.688 | -0.0618 | 1.56 | 0.0646 (inactive) | 1.09 (inactive) | 0.91 (inactive) | 3.24 | -0.637 (inactive) | 0.12 | 0.169 | 1.07 | 0.0903 |
